Results reported in PubChem BioAssay (EPA / NIEHS).
Inconclusive results are not listed. Active and inactive are the calls of the source. How the source made its calls: active means hit-call score of the fitted dose curve at least 0.9, where 1 is the maximum; inconclusive means response in the unintended direction; inactive means score below 0.9.

Biological target: Nuclear receptor subfamily 1 group I member 3 (Homo sapiens) (UniProt Q14994)
Assay: ATG_CAR_TRANS: Attagene TRANS-FACTORIAL HepG2 Assay for human Constitutive Androstane Receptor (CAR) (AID 2282969);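 further: activators raise reporter mRNA above DMSO so AC50 marks induction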
Conditions: HepG2 Attagene TRANS-FACTORIAL CAR reporter
Experimental: ATG_TRANS is a cell-based, multiplexed-readout assay that uses HepG2, a human liver cell line, with measurements taken at 24 hours after chemical dosing in a 24-well plate.ATG_CAR_TRANS is one of 30 assay component(s) measured or calculated from the ATG_TRANS assay. It is designed to make measurements of mRNA induction, a form of inducible reporter, as detected with fluorescence intensity signals by Reverse transcription polymerase chain reaction (RT-PCR) and Capillary electrophoresis technology.Data from the assay component ATG_CAR_TRANS was analyzed into 1 assay endpoint. This assay endpoint, ATG_CAR_TRANS, was analyzed in the positive analysis fitting direction relative to DMSO as the negative control and baseline of activity. Using a type of inducible reporter, measures of mRNA for gain-of-signal activity can be used to understand the reporter gene at the transcription factor-level as they relate to the gene NR1I3. Furthermore, this assay endpoint can be referred to as a primary readout, because this assay has produced multiple assay endpoints where this one serves a reporter gene function. To generalize the intended target to other relatable targets, this assay endpoint is annotated to the nuclear receptor intended target family, where the subfamily is non-steroidal.
Human liver HepG2 cells are transiently transfected with multiple reporter transcription units (MRTUs) in 6-well plates using FuGene 6 reagent (Roche; 3 ml FuGene/1 mg DNA). The MRTU constructs are regulated by a cis-regulating element (promoter). […] A major difference between the CIS and TRANS system is that in CIS activities of endogenous TFs are measured, whereas the TRANS assay evaluates changes in activities of exogenous, chimeric NR-Gal4 proteins. […] At the end of 24 hour incubation, total RNA was isolated using TriZol reagent (Invitrogen). The isolated RNA is then reverse-transcribed using oligo(dT) primer and Mo-MLV reverse transcriptase (Invitrogen) with DNAse I (Ambion) treatment for 30 min. The one-tenth of the produced cDNA was amplified by PCR using Taq DNA polymerase (Invitrogen) and two reporter sequence-specific primers. The PCR products were fluorescently labeled by primer extension with 6-arboxyfluorescein (6-FAM) 5'-labeled reporter sequence-specific primer (2 min at 95 C, 20 s at 68 C and 10 min at 72 C) and these products were digested with 5U of HpaI (New England Biolabs) for 2h at 37 C. The fragments were purified using Qiaquick PCR columns (Qiagen), analyzed on an ABI 3130xL genetic analyzer (Applied Biosystems) with peak positions identified by using a set of X-rhodamine (ROX)-labeled MapMarker1000 molecular weight standards (BioVentures). The raw capillary electrophoresis data was processed using Attagraph software (Attagene).

Sequence of Nuclear receptor subfamily 1 group I member 3 (Homo sapiens) (Q14994 whole entry, looked up): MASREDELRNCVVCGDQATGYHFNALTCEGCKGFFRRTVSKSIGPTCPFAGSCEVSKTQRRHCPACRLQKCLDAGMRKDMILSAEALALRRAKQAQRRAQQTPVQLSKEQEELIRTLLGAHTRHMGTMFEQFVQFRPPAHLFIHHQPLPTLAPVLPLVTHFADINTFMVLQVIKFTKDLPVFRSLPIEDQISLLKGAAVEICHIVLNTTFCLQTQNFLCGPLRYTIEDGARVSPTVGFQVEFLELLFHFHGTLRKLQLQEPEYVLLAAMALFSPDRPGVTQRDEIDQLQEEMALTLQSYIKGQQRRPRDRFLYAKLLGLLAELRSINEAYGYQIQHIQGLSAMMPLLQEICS

outcome, inactive:
CC(C)CC(=O)CC(C)CC(C)C (stereo not given)
CCC(=O)OCc1ccc(OC)cc1
Cc1cccnc1
CCCCCC1CCCC(=O)O1 (stereo not given)
CCCCCCCCCCCCCCCCCC[N+](C)(C)C
NCc1ccccc1
O=[N+]([O-])c1ccccc1C(F)(F)F
c1cc[c]([Bi]([c]2ccccc2)[c]2ccccc2)cc1
C=CCOCC(CC)(CO)COCC=C
CCC(C)NC(N)=O (stereo not given)
CN1CCCC1
O=C(CC(C(=O)OC1CCCCC1)S(=O)(=O)O)OC1CCCCC1 (stereo not given)
OCCc1ccccn1
COc1cccc(OC)c1C(=O)O
Sc1nc2ccccc2s1
O=C(O)Cc1c[nH]c2ccccc12
Cc1ccccc1S(N)(=O)=O
C=C(C)C(=O)OCC1CCCO1 (stereo not given)
O=C(c1ccccc1)c1ccccc1O
CCCCCCCCCCCCCC
CCCC(=O)OC/C=C(\C)CCC=C(C)C
CNC(=C[N+](=O)[O-])NCCSCc1csc(CN(C)C)n1
CC/C=C\CC1=C(C)CCC1=O
CC(C)CC(=O)O
CCC(C)=NO
CCCCOC(=O)COc1ccc(Cl)cc1Cl
CCCCNC(N)=O
CCCCCCOC(=O)CCCCCCCC(=O)OCCCCCC
CC(C)(C)NC(=O)[C@@H]1CN(Cc2cccnc2)CCN1C[C@@H](O)C[C@@H](Cc1ccccc1)C(=O)N[C@H]1c2ccccc2C[C@H]1O
NC(=O)c1ccc(N)cc1
COCCCN
CCCOCCC
C/C=C(\C)C(=O)OCC/C=C\CC
OCCN(CCO)c1cccc(Cl)c1
CC/C=C\CC/C=C/C(OCC)OCC
CC1=C(CC(=O)O)c2cc(F)ccc2/C1=C\c1ccc(S(C)=O)cc1 (stereo not given)
CC(=O)c1nccs1
CCCCCCC(O)CCCCCCCCCCC(=O)OC (stereo not given)
Clc1ccc(Sc2cc(Cl)c(Cl)cc2Cl)cc1
O=C(C(=O)c1ccccc1)c1ccccc1
